Assay results from PubChem BioAssay (NCATS).
Inconclusive results are not listed. Entries that show only a call come without a potency. The source made the active and inactive calls. Calls follow the shape of the dose curve; as a rule, active = well fitted inhibition curve with a large enough effect; inconclusive = small, poorly fitted or top-dose-only effect; inactive = no such curve, though single readings can be large or run the other way.

Target: M-phase phosphoprotein 8 (Homo sapiens) (UniProt Q99549)
Assay: qHTS Validation Assay for Inhibitors for MPP8 Chromodomain Interactions with Methylated Histone Tails (AID 488949); also: nearly all actives have a fitted effect of over 55% in size; as to activity change, negative = inhibition: top concentration of the series differs between compounds
Conditions: AlphaScreen MPP8 binding to H3K9me3 peptide; series mostly up to 114 µM; activity change, negative = inhibition: at the top concentration
Description: As our understanding of epigenetics expands, it is becoming clear that players in this field are potential targets for drug development. This area of epigenetic therapy has established applications for the treatment of cancer and neurological diseases. We have been involved in this field for a number of years and have performed high-throughput screens to identify the first small molecule inhibitors of protein methyltransferases. These methyltransferases target multiple substrates, and thus regulate many arms of an epigenetic pathway. The methylation of different substrates often generates docking sites for effector proteins that harbor binding domains (chromo, tudor, PHD, MBT and ANK repeats). It has been proposed that the binding sites generated for different proteins by these post-translational modifcations mediate downstream effects on chromatin. Consistent with this theory, di- and tri-methylation of histone H3K9 facilitates the binding of heterochromatin protein HP1. The HP1 protein harbors a chromodomain that is responsible for the methyl-dependent interaction between HP1 and lysine 9 of histone H3. HP1 was first described in flies as a heterochromatin associated protein that can regulate gene silencing. It harbors a chromodomain that binds H3K9me3. In addition, it harbors a chromoshadow domain that interacts with a large number of proteins that are involved in heterochromatin formation and gene repression. There are three highly related HP1 isoforms. All three variants are associated with pericentric heterochromatin and it is not clear whether they have specific or redundant functions. MPP8 is also involved in the repression of gene in euchromatic regions (unpublished data) and like HP1 its chromodomain binds H3K9me3. MPP8 harbors an ankyrin repeat region that is likely involved in binding and recruiting interacting proteins with transcriptional repressive function, much like the chromoshadow domain of HP1 does. We hypothesize that by inhibiting specific protein-protein interactions we will be able to develop compounds that block a single arm of an epigenetic pathway. The specificity attained by blocking a single protein-protein interaction will be far greater than that attained by blocking the enzyme that regulates one of many interactions. Low-affinity protein-protein interactions (Kd in the single- to double-digit micromolar range) such as those discussed here have been very difficult to assay by traditional techniques such as fluorescence polarization or fluorescence resonance energy transfer. We have developed a sensitive chemiluminescence-based assay (Quinn, et al. 2009), which serves as the starting point for this project. The following is a validation assay to identify lead compounds that can block methyl-dependent protein-protein interactions (specifically MPP8), which can be used as probes to analyze these methyl-driven interactions and perhaps even developed into targeted epigenetic therapies. Assay Provider: Mark T. Bedford, MD Anderson Screening Center PI: Austin, C.P. Screening Center: NIH Chemical Genomics Center [NCGC]
To each well, 2 uL of MPP8 protein (final 50 nM) and 1 uL biotinylated histone peptide trimethylated at Lys9 [b-H3(1-18)K9me3] (final 50 nM) was added in 1x PBS buffer, pH 7.4, containing 0.01% Tween-20 using a nanoliter dispenser. Formation of a protein-peptide complex proceeded at room temperature for 30 min. A Kalypsys pin-tool was employed to transfer 23 nL of library compound solution in DMSO to each well. Aurintricarboxylic acid (ATA) was used as an intraplate control with a 12-point titration in duplicate. Following a 30 min incubation of the protein-peptide complex with compounds at room temperature, a mixture of 40 ug/mL each streptavidin-coated donor and nickel chelate acceptor AlphaScreen beads (final 10 ug/mL) was added in a 1 uL dispense for a final volume of 4 uL. Plates were incubated protected from the light for 30 min at room temperature. […]
Potency is read from the fitted curve at half-maximal effect.

Sequence of M-phase phosphoprotein 8 (Homo sapiens) (Q99549 whole entry, looked up): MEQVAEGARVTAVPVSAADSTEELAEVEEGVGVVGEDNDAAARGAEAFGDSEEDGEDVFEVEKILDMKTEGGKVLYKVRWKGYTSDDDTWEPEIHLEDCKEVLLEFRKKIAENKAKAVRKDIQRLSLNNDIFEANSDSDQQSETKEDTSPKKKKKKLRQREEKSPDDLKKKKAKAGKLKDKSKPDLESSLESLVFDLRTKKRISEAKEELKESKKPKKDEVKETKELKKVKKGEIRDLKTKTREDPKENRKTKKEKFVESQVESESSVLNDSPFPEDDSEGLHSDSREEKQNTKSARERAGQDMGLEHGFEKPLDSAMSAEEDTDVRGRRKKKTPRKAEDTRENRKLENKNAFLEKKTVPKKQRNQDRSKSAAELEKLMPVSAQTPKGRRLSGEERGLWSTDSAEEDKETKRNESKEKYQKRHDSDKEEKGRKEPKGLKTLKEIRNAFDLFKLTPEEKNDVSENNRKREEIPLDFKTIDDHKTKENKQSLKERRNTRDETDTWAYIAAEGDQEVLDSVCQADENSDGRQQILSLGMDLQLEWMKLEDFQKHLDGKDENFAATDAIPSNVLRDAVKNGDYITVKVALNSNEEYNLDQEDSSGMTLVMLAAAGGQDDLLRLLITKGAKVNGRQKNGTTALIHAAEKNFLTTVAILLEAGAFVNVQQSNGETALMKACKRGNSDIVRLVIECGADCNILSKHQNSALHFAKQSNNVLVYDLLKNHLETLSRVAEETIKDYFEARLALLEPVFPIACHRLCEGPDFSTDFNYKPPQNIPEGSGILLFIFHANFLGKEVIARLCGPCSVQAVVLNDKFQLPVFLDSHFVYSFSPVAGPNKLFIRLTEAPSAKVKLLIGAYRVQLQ

SMILES | activity change, negative = inhibition | Potency
CCCCC/C=C\C/C=C\C/C=C\C/C=C\CCCC(=O)NCC(=O)O | -1.85% (inactive) | 
CCC1(c2ccc(N)cc2)CCC(=O)NC1=O (stereo unspecified) |  | inactive
CC(=O)N1CCN(c2ccc(OC[C@H]3CO[C@](Cn4ccnc4)(c4ccc(Cl)cc4Cl)O3)cc2)CC1 |  | 39.8 µM (active)
CC(C)(C)NCC(O)c1ccccc1Cl (stereo unspecified) |  | inactive
COc1ccc2c(c1OC)C(=O)O[C@H]2[C@@H]1c2cc3c(cc2CCN1C)OCO3 |  | inactive
O=c1[nH]oc2c1CCNC2 |  | inactive
CN(C)C(=O)Oc1ccc[n+](C)c1 |  | inactive
CN=C(NC#N)NCCSCc1nc[nH]c1C | 9.23% (inactive) | 
CC(C)c1cccc(C(C)C)c1O |  | inactive
CC(C)N(CCC(C(N)=O)(c1ccccc1)c1ccccn1)C(C)C (stereo unspecified) |  | inactive
CC(NC(C)(C)C)C(=O)c1cccc(Cl)c1 (stereo unspecified) |  | inactive
O=C(CCCN1CCC2(CC1)C(=O)NCN2c1ccccc1)c1ccc(F)cc1 | -6.92% [at 57.1 µM] (inactive) | 
Cc1ncsc1CCCl | 0.124% [at 57.1 µM] (inactive) | 
CC[N+](CC)(CC)CCOc1cccc(OCC[N+](CC)(CC)CC)c1OCC[N+](CC)(CC)CC |  | 13.4 µM (active)
O=C(O)CCCc1ccc(N(CCCl)CCCl)cc1 |  | inactive
NCCc1ccc(O)cc1 |  | inactive
C=C(C)[C@H]1CN[C@H](C(=O)O)[C@H]1CC(=O)O |  | inactive
O=P1(N(CCCl)CCCl)NCCCO1 (stereo unspecified) |  | inactive
Cc1nnc(SCC2=C(C(=O)O)N3C(=O)[C@@H](NC(=O)Cn4cnnn4)[C@H]3SC2)s1 |  | inactive
CN1C(=O)CCS(=O)(=O)C1c1ccc(Cl)cc1 (stereo unspecified) | -1.43% (inactive) | 
C[C@]12CCC(=O)C=C1CC[C@@H]1[C@@H]2CC[C@]2(C)C(=O)CC[C@@H]12 | 0.611% (inactive) | 
